A selection: hits, their analogues and other compounds. The true share with any hit is near 1.5%.
S1P2 agonist = activates the human S1P2 receptor; O95136; S1P2-expressing cell line, agonist reporter read-out; activation, % at 4.5 µM; hit rate 0.46% among 97,000; AID 729; in the data active means activation above about 16%;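 further: 0% = vehicle low control and 100% = maximal reference agonist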
GALR2 antag = GALR2 (human) receptor antagonism. O43603. GALR2-expressing cells, antagonist mode. inhibition, % at 4 µM. hit rate 0.39% among 140,000; in the data active means inhibition above about 27%;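 further: cells stimulated with galanin 1-16 at roughly its EC80; 0% = agonist challenge control and 100% = basal control without agonist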
GALR2 agonist = agonists of human galanin receptor 2 (GALR2); GALR2-expressing cells, agonist activation read-out; activation, % (concentration not given with the values); hit rate 0.48% among 140,000; AID 803; in the data active means activation above about 5%, passing the limit was not always enough;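 further: 0% = vehicle buffer wells and 100% = reference agonist at full effect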
Mac1 fbg enh = CD11b/CD18-fibrinogen binding enhancement. P05107+P11215. K562 CD11b/CD18 adhesion to fibrinogen, ATPlite luminescence. activation, % at 10 µM. hit rate 0.07% among 93,000;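 active means 10 µM primary screen giving 50% or more activity, confirmed by 40% or more on retest at that dose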
Target sequence (P05107 whole entry, looked up, other chains not shown): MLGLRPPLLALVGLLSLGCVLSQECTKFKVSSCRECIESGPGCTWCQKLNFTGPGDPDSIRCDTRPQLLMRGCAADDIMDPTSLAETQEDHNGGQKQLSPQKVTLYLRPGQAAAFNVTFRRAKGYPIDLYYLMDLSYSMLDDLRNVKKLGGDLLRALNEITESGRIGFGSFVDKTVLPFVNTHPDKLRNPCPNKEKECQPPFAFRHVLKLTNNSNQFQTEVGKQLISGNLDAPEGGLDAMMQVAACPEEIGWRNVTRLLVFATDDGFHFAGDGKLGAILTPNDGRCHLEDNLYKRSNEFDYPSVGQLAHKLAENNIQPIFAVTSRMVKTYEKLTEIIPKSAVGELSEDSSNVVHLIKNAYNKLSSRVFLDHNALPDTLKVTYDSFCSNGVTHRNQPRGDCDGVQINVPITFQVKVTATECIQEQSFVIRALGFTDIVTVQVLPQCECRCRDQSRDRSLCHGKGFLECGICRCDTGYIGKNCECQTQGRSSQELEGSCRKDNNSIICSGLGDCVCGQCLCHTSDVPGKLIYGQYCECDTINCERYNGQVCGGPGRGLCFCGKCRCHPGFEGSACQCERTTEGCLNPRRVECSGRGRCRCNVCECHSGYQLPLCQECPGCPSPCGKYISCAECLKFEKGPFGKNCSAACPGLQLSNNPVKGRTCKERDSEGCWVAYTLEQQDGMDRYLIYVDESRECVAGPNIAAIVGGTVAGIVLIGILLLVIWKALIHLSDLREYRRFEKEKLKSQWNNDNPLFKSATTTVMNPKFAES
S1P2 blocker = S1P2 (human) receptor antagonism; O95136; cell-based S1P2 antagonist assay, inhibition at 5 uM; inhibition, % at 5 µM; hit rate 0.21% among 97,000; AID 736; in the data active means inhibition above about 45%;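 further: CRE beta-lactamase reporter cells expressing human S1P2 stimulated with S1P; 0% = agonist at EC80 alone and 100% = agonist plus reference antagonist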
Mac1 fbg inh = inhibitors of human CD11b/CD18 binding to fibrinogen | P05107+P11215 | K562 CD11b/CD18 adhesion to fibrinogen, ATPlite luminescence; Mn2+ added to activate the integrin | inhibition, % at 10 µM | hit rate 0.54% among 93,000 | AID 1497;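 active means primary inhibition of 50% or more at 10 µM, then 40% or more on retest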
Starred values were filed as active, the others as inactive.

Results for N#C/C(=C\c1c(N2CCC(C(N)=O)CC2)nc2ccccn2c1=O)C(=O)NCc1ccco1 ?
GALR2 antag: 2; GALR2 agonist: 0; Mac1 fbg enh: -6; Mac1 fbg inh: 0

What do the screens show for `CC(=O)c1ccc(N(C(=O)Cn2nnc(-c3ccccc3)n2)C(C(=O)NC2CCCCC2)c2ccccn2)cc1` (stereo unspecified)?
GALR2 antag: 9; GALR2 agonist: -1

How did Cc1ccc(S(=O)(=O)N(C)C)cc1NS(=O)(=O)c1ccc(Cl)s1 do in these assays?
GALR2 antag: 9; GALR2 agonist: -2

Results for CCCC(=O)Nc1cccc(NC(=O)c2cccc([N+](=O)[O-])c2C)c1 ?
GALR2 antag: 8; GALR2 agonist: 0

What do the screens show for `Cn1nc(CC(=O)NCc2ccc(C(F)(F)F)cc2)c2ccccc2c1=O`?
S1P2 agonist: -4; GALR2 antag: 17; GALR2 agonist: -3; Mac1 fbg enh: -1; S1P2 blocker: 62*; Mac1 fbg inh: 8

Results for CC(CSc1nc2ccccc2s1)Cn1c(N2CCCC2)nc2c1c(=O)[nH]c(=O)n2C (stereo unspecified) ?
S1P2 agonist: 30*; GALR2 antag: 3; GALR2 agonist: 0; Mac1 fbg enh: 5; S1P2 blocker: -22; Mac1 fbg inh: -3

Results for CCN(CC)c1ccc(-c2nn3c(-c4n[nH]c5c4CCC5)nnc3s2)cc1 ?
S1P2 agonist: -1; GALR2 antag: 4; GALR2 agonist: 6.3*; Mac1 fbg enh: 3; S1P2 blocker: 3; Mac1 fbg inh: 68

What do the screens show for `CS(=O)(=O)c1ncc(Cl)c(C(=O)Nc2ccc(N3CCOCC3)cc2)n1`?
GALR2 antag: 29*; GALR2 agonist: -1; Mac1 fbg enh: 2; Mac1 fbg inh: -14

What do the screens show for `O=C(O)c1cccc(CSc2nc(-c3ccc(Cl)cc3)cc(C(F)(F)F)n2)c1`?
S1P2 agonist: -4; GALR2 antag: -6; GALR2 agonist: 0; Mac1 fbg enh: -3; S1P2 blocker: -1; Mac1 fbg inh: 75*

What do the screens show for `COCCCN=C(c1ccco1)n1c(=S)nc(-c2ccco2)n(CCCOC)c1=S`?
S1P2 agonist: -8; GALR2 antag: 4; GALR2 agonist: -3; Mac1 fbg enh: -1; S1P2 blocker: 14; Mac1 fbg inh: 4

What do the screens show for `O=C(O)CC(C(=O)O)N1C(=O)/C(=C/c2ccc(-c3nc4ccccc4s3)o2)SC1=S` (stereo unspecified)?
S1P2 agonist: -3; GALR2 antag: 6; GALR2 agonist: -2; Mac1 fbg enh: 2; S1P2 blocker: 0; Mac1 fbg inh: -12

What do the screens show for `CC(C)(C)C1CCc2c(sc(NC(=O)c3cc(C4CC4)on3)c2C#N)C1` (stereo unspecified)?
S1P2 agonist: -1; GALR2 antag: 4; GALR2 agonist: 0; Mac1 fbg enh: -5; S1P2 blocker: 17; Mac1 fbg inh: 54*

What do the screens show for `COc1cc(/C=N/NC(=S)NCc2ccccc2)ccc1OCC#N`?
GALR2 antag: 7; GALR2 agonist: -1

Results for Cc1cccc(OCCSCc2nc3ccccc3[nH]2)c1 ?
S1P2 agonist: -7; GALR2 antag: 2; GALR2 agonist: -2; Mac1 fbg enh: -4; S1P2 blocker: 8; Mac1 fbg inh: 25

Results for COc1ccc(-c2cn3c4c(sc3n2)CCCC4)cc1 ?
S1P2 agonist: -1; GALR2 antag: -1; GALR2 agonist: 0; Mac1 fbg enh: -4; S1P2 blocker: -30; Mac1 fbg inh: 55*

What do the screens show for `CSc1sc2ccccc2[n+]1CCCS(=O)(=O)[O-]`?
S1P2 agonist: 26*; GALR2 antag: -10; GALR2 agonist: -2; Mac1 fbg enh: -2; S1P2 blocker: 3; Mac1 fbg inh: -5

Results for O=c1cc(-c2cccs2)oc2ccc(Cl)cc12 ?
S1P2 agonist: -2; GALR2 antag: 4; GALR2 agonist: -1; Mac1 fbg enh: 2; S1P2 blocker: 4; Mac1 fbg inh: 17

What do the screens show for `COc1ccc(CNC(=O)CNS(=O)(=O)c2ccc(Cl)cc2)cc1`?
GALR2 antag: 7; GALR2 agonist: 0

Results for Cc1cc(OCC(=O)Nc2ccncc2)cc(C)c1Br ?
S1P2 agonist: -3; GALR2 antag: -11; GALR2 agonist: -2; Mac1 fbg enh: -9; S1P2 blocker: -23; Mac1 fbg inh: 84*

Results for Cc1cccc(NC(=S)N2CCOCC2)c1C ?
GALR2 antag: 4; GALR2 agonist: -1

What do the screens show for `CCNc1ccc2c(Cl)cc(=O)oc2c1`?
S1P2 agonist: -5; GALR2 antag: 16; GALR2 agonist: 6; Mac1 fbg enh: 0; S1P2 blocker: 47*; Mac1 fbg inh: 14
